PubChem BioAssay AID1159580 (chemical genetic matrix, 2015)
Hit rate of the full screen: of about 5,500 compounds, about 2,000 (36%) were called active. Inconclusive results (about 18%) are left out. Cut-off read from the data, not from the text of the source: active = normalized growth mostly below about 0.91 (no sharp cut-off); inconclusive = no clear call, values can overlap the other calls; inactive = mostly above about 0.92. This is one part of the list.

Experiment: chemical genetic growth profiling, strain panel (AID 1159580);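 note: tested at 20 µM; growth read once vehicle control cultures reached saturation at 30 °C; 1 = growth at the plate median or of vehicle wells; lower values mean less growth of the strain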
Conditions: growth OD

Measured: normalized growth

CN(C)[C@@H]1C(=O)C(C(N)=O)=C(O)[C@@]2(O)C(=O)C3=C(O)c4c(O)cccc4[C@@](C)(O)[C@H]3[C@H](O)[C@@H]12
inactive: S. cerevisiae deletion strains, locus YJR075W, strain HOC1, hits give low values 1.01 | S. cerevisiae deletion strains, locus YKL009W, strain mrt4, hits give low values 0.996 | S. cerevisiae deletion strains, locus YKL068W, hits give low values 0.997 | S. cerevisiae deletion strains, locus YKL085W, strain MDH1 (second series), hits give low values 0.999 | S. cerevisiae deletion strains, locus YKL085W, strain MDH1, hits give low values 0.999 | S. cerevisiae deletion strains, locus YKL160W, strain elf1, hits give low values 1.02 | S. cerevisiae deletion strains, locus YKL190W, strain CNB1, hits give low values 1.01 | S. cerevisiae deletion strains, locus YKR001C, strain vps1, hits give low values 0.989 | S. cerevisiae deletion strains, locus YKR026C, strain gcn3, hits give low values 1.01 | S. cerevisiae deletion strains, locus YKR091W, strain srl3, hits give low values 1.02 | S. cerevisiae deletion strains, locus YLL001W, strain dnm1, hits give low values 1.02 | S. cerevisiae deletion strains, locus YLL026W, hits give low values 1.03 | S. cerevisiae deletion strains, locus YLL041C, strain sdh2, hits give low values 1.02 | S. cerevisiae deletion strains, locus YLR027C, strain aat2, hits give low values 1.01 | S. cerevisiae deletion strains, locus YLR039C, strain RIC1, hits give low values 1.03 | S. cerevisiae deletion strains, locus YLR058C, strain SHM2, hits give low values 1 | S. cerevisiae deletion strains, locus YLR102C, strain apc9, hits give low values 0.995 | S. cerevisiae deletion strains, locus YLR113W, strain HOG1, hits give low values 0.995 | S. cerevisiae deletion strains, locus YLR221C, strain rsa3, hits give low values 1.01 | S. cerevisiae deletion strains, locus YLR258W, strain gsy2, hits give low values 1.01 | S. cerevisiae deletion strains, locus YLR262C, strain YPT6 (second series), hits give low values 0.997 | S. cerevisiae deletion strains, locus YLR262C, strain YPT6, hits give low values 1.02 | S. cerevisiae deletion strains, locus YLR268W, strain sec22, hits give low values 0.975 | S. cerevisiae deletion strains, locus YLR320W, strain mms22, hits give low values 1.01 | S. cerevisiae deletion strains, locus YLR330W, strain CHS5, hits give low values 1.01 | S. cerevisiae deletion strains, locus YLR342W, strain FKS1 (second series), hits give low values 0.976 | S. cerevisiae deletion strains, locus YLR342W, strain FKS1, hits give low values 1 | S. cerevisiae deletion strains, locus YLR357W, strain rsc2, hits give low values 1 | S. cerevisiae deletion strains, locus YLR370C, strain arc18, hits give low values 1.02 | S. cerevisiae deletion strains, locus YLR371W, strain rom2, hits give low values 1 | S. cerevisiae deletion strains, locus YLR384C, strain iki3, hits give low values 1.02 | S. cerevisiae deletion strains, locus YLR418C, strain cdc73, hits give low values 0.986 | S. cerevisiae deletion strains, locus YML016C, strain PPZ1, hits give low values 0.994 | S. cerevisiae deletion strains, locus YML032C, strain rad52, hits give low values 0.98 | S. cerevisiae deletion strains, locus YML120C, strain ndi1, hits give low values 1.01 | S. cerevisiae deletion strains, locus YML124C, strain tub3, hits give low values 1 | S. cerevisiae deletion strains, locus YMR058W, strain fet3, hits give low values 0.977 | S. cerevisiae deletion strains, locus YMR078C, strain ctf18, hits give low values 1 | S. cerevisiae deletion strains, locus YMR125W, strain sto1, hits give low values 1.01 | S. cerevisiae deletion strains, locus YMR129W, hits give low values 1.01 | S. cerevisiae deletion strains, locus YMR205C, strain PFK2, hits give low values 1.04 | S. cerevisiae deletion strains, locus YMR223W, strain ubp8, hits give low values 0.988 | S. cerevisiae deletion strains, locus YMR231W, strain pep5, hits give low values 1.02 | S. cerevisiae deletion strains, locus YMR307W, strain GAS1, hits give low values 0.994 | S. cerevisiae deletion strains, locus YNL067W, strain RPL9B, hits give low values 1.01 | S. cerevisiae deletion strains, locus YNL071W, strain lat1, hits give low values 1.02 | S. cerevisiae deletion strains, locus YNL128W, strain TEP1, hits give low values 1.01 | S. cerevisiae deletion strains, locus YNL153C, strain GIM3, hits give low values 0.998 | S. cerevisiae deletion strains, locus YNL183C, strain NPR1, hits give low values 0.95 | S. cerevisiae deletion strains, locus YNL209W, strain ssb2, hits give low values 1.01 | S. cerevisiae deletion strains, locus YNL233W, strain BNI4, hits give low values 1 | S. cerevisiae deletion strains, locus YNL248C, strain rpa49, hits give low values 0.966 | S. cerevisiae deletion strains, locus YNL250W, strain rad50, hits give low values 0.994 | S. cerevisiae deletion strains, locus YNL271C, strain bni1, hits give low values 0.984 | S. cerevisiae deletion strains, locus YNL298W, strain CLA4, hits give low values 0.968 | S. cerevisiae deletion strains, locus YNL307C, strain MCK1, hits give low values 1.01 | S. cerevisiae deletion strains, locus YNL322C, strain KRE1 (second series), hits give low values 1.01 | S. cerevisiae deletion strains, locus YNL322C, strain KRE1, hits give low values 1 | S. cerevisiae deletion strains, locus YNR049C, strain mso1, hits give low values 1.02 | S. cerevisiae deletion strains, locus YNR052C, strain pop2, hits give low values 0.995 | S. cerevisiae deletion strains, locus YOL006C, strain TOP1, hits give low values 1.03 | S. cerevisiae deletion strains, locus YOL012C, strain htz1 0.944 | S. cerevisiae deletion strains, locus YOL147C, strain pex11, hits give low values 0.991 | S. cerevisiae deletion strains, locus YOR001W, strain rrp6, hits give low values 1.04 | S. cerevisiae deletion strains, locus YOR061W, strain CKA2, hits give low values 1 | S. cerevisiae deletion strains, locus YOR069W, strain VPS5, hits give low values 1.01 | S. cerevisiae deletion strains, locus YOR070C, strain gyp1, hits give low values 1.01 | S. cerevisiae deletion strains, locus YOR080W, strain dia2, hits give low values 1.01 | S. cerevisiae deletion strains, locus YOR083W, strain WHI5, hits give low values 1.02 | S. cerevisiae deletion strains, locus YOR106W, strain vam3, hits give low values 1.02 | S. cerevisiae deletion strains, locus YOR136W, strain idh2, hits give low values 1.01 | S. cerevisiae deletion strains, locus YOR144C, strain elg1, hits give low values 0.996 | S. cerevisiae deletion strains, locus YOR184W, strain ser1, hits give low values 1 | S. cerevisiae deletion strains, locus YOR231W, strain MKK1, hits give low values 0.99 | S. cerevisiae deletion strains, locus YOR265W, strain rbl2, hits give low values 1.02 | S. cerevisiae deletion strains, locus YOR270C, strain vph1, hits give low values 1.04 | S. cerevisiae deletion strains, locus YOR290C, strain snf2, hits give low values 1 | S. cerevisiae deletion strains, locus YOR316C, strain cot1, hits give low values 1.01 | S. cerevisiae deletion strains, locus YPL051W, strain arl3, hits give low values 0.995 | S. cerevisiae deletion strains, locus YPL055C, strain LGE1, hits give low values 1.02 | S. cerevisiae deletion strains, locus YPL078C, strain atp4, hits give low values 1.03 | S. cerevisiae deletion strains, locus YPL106C, strain sse1, hits give low values 1.02 | S. cerevisiae deletion strains, locus YPL240C, strain hsp82, hits give low values 1.03 | S. cerevisiae deletion strains, locus YPL241C, strain CIN2, hits give low values 1 | S. cerevisiae deletion strains, locus YPL256C, strain CLN2, hits give low values 0.991 | S. cerevisiae deletion strains, locus YPR119W, strain clb2, hits give low values 1 | S. cerevisiae deletion strains, locus YPR141C, strain kar3, hits give low values 0.995 | S. cerevisiae deletion strains, locus YPR163C, strain tif3, hits give low values 1 | S. cerevisiae deletion strains, locus YPR167C, strain met16, hits give low values 1 | S. cerevisiae deletion strains, strain wtn01, hits give low values 0.985 | S. cerevisiae strains, strain wild type, hits give low values 1
